Laboratory results reported in PubChem BioAssay AID588453 (National Center for Advancing Translational Sciences (NCATS), 2011).
The whole screen tested about 390,000 compounds, of which about 4,000 (1%) were called active. Another 4% or so got no clear call; they are omitted. Calls follow the shape of the dose curve; as a rule, active = well fitted inhibition curve with a large enough effect; inconclusive = small, poorly fitted or top-dose-only effect; inactive = no such curve, though single readings can be large or run the other way. What follows is part of a selection rich in actives, with near analogues and random picks from the rest. Where a call stands in place of a potency, no number is given.

Molecular target: Thioredoxin reductase 1, cytoplasmic (Rattus norvegicus) (UniProt O89049)
Sequence (O89049 whole entry, looked up): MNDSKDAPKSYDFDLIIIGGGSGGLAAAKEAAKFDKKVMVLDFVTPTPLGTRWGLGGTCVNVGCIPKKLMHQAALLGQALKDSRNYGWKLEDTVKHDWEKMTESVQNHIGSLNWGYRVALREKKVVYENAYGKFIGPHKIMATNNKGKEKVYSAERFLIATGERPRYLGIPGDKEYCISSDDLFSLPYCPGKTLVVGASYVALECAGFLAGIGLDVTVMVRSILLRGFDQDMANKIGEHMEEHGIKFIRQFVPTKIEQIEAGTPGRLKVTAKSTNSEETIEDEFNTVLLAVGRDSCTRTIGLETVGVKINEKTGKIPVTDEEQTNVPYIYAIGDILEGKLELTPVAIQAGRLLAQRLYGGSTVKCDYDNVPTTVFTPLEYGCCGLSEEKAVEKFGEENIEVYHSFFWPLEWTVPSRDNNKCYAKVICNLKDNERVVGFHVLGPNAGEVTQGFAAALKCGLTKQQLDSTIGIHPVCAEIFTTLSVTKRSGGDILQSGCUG
Test: qHTS Assay for Inhibitors of Mammalian Selenoprotein Thioredoxin Reductase 1 (TrxR1): qHTS; also: nearly all actives have a fitted effect of over 65% in size
Settings: recombinant rTrxR1, NADPH fluorescence consumption, selenite substrate; series mostly up to 114 µM
Outline: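 Rat TrxR1 (90 nM in the dispensed reagent) was pre-reduced with 400 uM NADPH for 5 min at room temperature, then incubated with compound for 15 min. After 400 uM selenite was added, NADPH fluorescence (Ex 340/Em 450 nm) was followed for 8 min.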
Potency is read from the fitted curve at half-maximal effect.

SMILES	Potency
CC(C)(C)c1cc(CN2CCN(CCC#N)CC2)cc(C(C)(C)C)c1O	4.47 µM (active)
CCOC(=O)c1ccc(NC(=O)c2nc(SCc3ccc(F)cc3)ncc2Cl)cc1	inactive
O=C(NCc1ccc(F)cc1)c1ccc(Cn2c(SCc3ccc(F)cc3)nc3cccnc32)cc1	inactive
COCCCn1c(-c2cccs2)nc2nc3ccccc3nc21	inactive
CC1CN(c2cc(=O)n(Cc3ccc(F)cc3)c(=O)[nH]2)CC(C)O1 (stereo not drawn)	10 µM (active)
Cc1ccc(NC(=O)Cn2nnc3sc4c(c3c2=O)CCC(C)C4)cc1 (stereo not drawn)	inactive
COc1cccc(CNC(=O)Cc2csc3nc(-c4ccccc4)cn23)c1	inactive
Cc1cc(F)ccc1NS(=O)(=O)c1ccc(-n2cccn2)cc1	inactive
COc1ccc(-c2oc3ncnc(NCCCO)c3c2-c2ccc(OC)cc2)cc1	inactive
CC1=Nc2cc(C(=O)NCc3ccc(C)cc3)ccc2Sc2ccc(Cl)cc21	inactive
O=C(c1ccc(Oc2ccc(Cl)cc2)c([N+](=O)[O-])c1)N1CCCC1	inactive
Cc1ccc(CCNC(=O)c2ccc(CS(=O)(=O)Cc3cccc(C)c3)o2)cc1	inactive
Nc1nc(Sc2ncccc2[N+](=O)[O-])n[nH]1	inactive
O=C(c1ccc(Br)cc1)N(Cc1cccs1)c1ccc(F)cc1	inactive
Cc1ccc(CN2CCC(n3nccc3NC(=O)CCCc3ccccc3)CC2)o1	70.8 µM (active)
COc1cccc(N2CCN(C3CC(=O)N(c4ccc(Cl)cc4)C3=O)CC2)c1 (stereo not drawn)	inactive
COc1cccc(N(CC(=O)NCCSc2ccccn2)S(C)(=O)=O)c1	inactive
O=S(=O)(c1ccc(Cl)cc1)c1nnn2c1nc(NC1CCCC1)c1sccc12	inactive
CC(/C=C/c1ccco1)=N/NC(=O)C1COc2ccccc2O1 (stereo not drawn)	56.2 µM (active)
CCOC(=O)c1[nH]c(C)c(CCC(=O)N2CCN(c3ccccc3)CC2)c1C	inactive
Cc1ccccc1-n1nc(C)c2cc(C(=O)NC3CC3)sc21	inactive
CCc1cc2c(cc3c(=O)n(CC(=O)NCCc4ccc(OC)c(OC)c4)ncn32)s1	inactive
OC[C@H]1O[C@@H](n2cnc3c(NC4CCCC4)ncnc32)[C@H](O)[C@H]1O	inactive
O=C1C=CC(=O)N1c1ccc(N2CCCCC2)cc1	0.708 µM (active)
O=c1cc(-c2ccccc2)[nH]c2nc(Cl)ccc12	inactive

SMILES	Potency
Cc1cc(C)cc(NC(=O)CSc2nc3nccnc3c(=O)n2CCc2c[nH]c3ccccc23)c1	inactive
O=C(/C=C/c1ccc(Cl)cc1Cl)c1cccnc1	4.47 µM (active)
CCOc1ccc(OCC)c(Nc2nc3ccccc3n3nnnc23)c1	inactive
O=C(CCl)N(Cc1cccc([N+](=O)[O-])c1)c1cccc(Cl)c1	7.94 µM (active)
O=C(Nc1ccccc1)/C(=C\c1ccco1)NC(=O)c1ccco1	50.1 µM (active)
COC(=O)C1=C(C)N(C)C(C)=C(C(=O)OC)C1c1cccc(Br)c1	inactive
COc1cccc(NCCC(=O)c2cccc([N+](=O)[O-])c2)c1	20 µM (active)
O=C(O)/C(=C/c1cccnc1)NC(=O)c1ccccc1	inactive
COc1ccc(-c2nc(CS(=O)CC(=O)NCc3ccccn3)c(C)o2)cc1 (stereo not drawn)	7.08 µM (active)
O=C(NC(=S)NC1CCSC1=O)c1ccccc1F (stereo not drawn)	inactive
SCc1nc2ccc(Cl)cc2[nH]1	inactive
O=S(=O)(c1ccccc1)c1nc(-c2ccc(Cl)cc2Cl)oc1N1CCCCC1	inactive
CC(Nc1ccc(-c2nc(-c3ccco3)no2)cc1[N+](=O)[O-])c1ccccc1 (stereo not drawn)	44.7 µM (active)
CC1CCN(S(=O)(=O)c2ccc3c(c2)N(CC(=O)NCCc2ccccc2)C(=O)CO3)CC1	inactive
COc1ccc(CN2CCC(n3nccc3NC(=O)CCCc3ccccc3)CC2)cc1C	inactive
O=C(C1CCC(Cn2c(=O)c3sccc3n(Cc3ccccc3F)c2=O)CC1)N1CCCCC1 (stereo not drawn)	inactive
CCOc1ccc(-c2cc3c(=O)n(CC(=O)NCc4ccc(OC)cc4)ccn3n2)cc1	inactive
COC(=O)c1ccc(NC(=O)CSc2n[nH]c(-c3ccccc3)n2)cc1	inactive
Cc1cc(C)c(NC(=O)CN2C(=O)c3cccnc3Oc3ccc(Cl)cc32)c(C)c1	inactive
CCOc1ccc(C(=O)CCC(=O)NC2=NCCS2)cc1	inactive
Cc1ccc(-c2nc(Cn3c(=O)cc(-c4ccccc4)c4c(C)nn(C)c43)c(C)o2)cc1	inactive
NC(=O)C[C@@H]1NC(=O)CNC(=O)c2cc([N+](=O)[O-])cc(I)c2NCCC(C(N)=O)NC1=O (stereo partly drawn)	inactive
Cc1ccc(C)c(N2CCN(C(=O)Cc3c(C(=O)O)c(C)cn3C)CC2)c1	inactive
COc1ccc(S(=O)(=O)c2c(Nc3cccc(Cl)c3)sc(C(=O)c3ccccc3)c2N)cc1	inactive
COc1ccccc1NC(=O)c1oc2ccccc2c1NC(=O)COc1ccccc1OC	inactive

SMILES	Potency
CCC(=O)Nc1cccc(-c2nc3cc(C)ccc3o2)c1	inactive
Cc1ccc2c(c1)N(C(=O)CCC(=O)NCc1ccccc1F)CC(C)O2 (stereo not drawn)	inactive
COc1ccc(-n2c(SC)nc(O)cc2=O)cc1	inactive
CCc1ccc(S(=O)(=O)N/N=C\c2ccc([N+](=O)[O-])o2)cc1	14.1 µM (active)
CCCn1c(=O)c2[nH]c(-c3ccc(OCC(=O)NCCN)cc3)nc2n(CCC)c1=O	inactive
CCCCCCCNc1ccc(/C=C/c2ccnc3ccccc23)cc1	inactive
COc1cc2nc(Cl)nc(NC3CC3)c2cc1OC	inactive
CCOc1ccc(C(NC(=O)c2cc(OC)c(OC)c(OC)c2)c2cc(Cl)c3cccnc3c2O)cc1 (stereo not drawn)	inactive
Cc1ccc(NC(=O)CN2C(=O)C(c3ccc(F)cc3)=NC23CCCCCC3)c(C)c1	inactive
Nc1nc(N)c(N=O)c(N)n1	inactive
COC(=O)c1ccccc1NC(=O)Cc1ccccc1OC	inactive
O=C(Nc1ccc2nc(SCCOc3ccccc3)sc2c1)c1ccco1	inactive
O=C(Nc1ccc(Cl)cc1)c1cnn2c1NC(=C1CC1)C=C2C(F)F	inactive
Cc1nn(-c2ccc(N3CCCCC3)nn2)c(C)c1CCC(=O)NCc1ccc(F)cc1	inactive
Cc1c(Cl)cccc1NC(=O)CCS(=O)(=O)c1ccc2c(c1)oc(=O)n2C	inactive
O=C(COc1ccccc1Cl)Nc1ccc2nc(SCC(=O)N3CCCC3)sc2c1	inactive
CCOC(=O)Nc1ccc2c(c1)N(C(=O)CCCl)c1ccccc1[S@]2=O	50.1 µM (active)
CC(C)(C)OC(=O)N(Cc1ccco1)S(=O)(=O)c1ccccc1Br	inactive
CCOc1ccc(NC(=O)Cn2c(=O)n(CCCC(=O)NCc3ccc4c(c3)OCO4)c(=O)c3ccccc32)cc1	inactive
c1ccc(-c2nccc(-c3ccc(-n4cnc5ccccc54)cc3)n2)nc1	inactive
O=[N+]([O-])c1cc(S(=O)(=O)CCCN2CCOCC2)ccc1F	11.2 µM (active)
CCOC(=O)c1ccc(NC(=O)c2c(NCc3cccc(OC)c3)sc3c2CCC3)cc1	inactive
CCCCOc1ccc(CN2C(=O)C(=O)c3cc(Br)cc(C)c32)cc1OC	inactive
CCn1c(SCC(=O)NCc2ccco2)nnc1-c1ccc(N)cc1	inactive
Cc1cccc(Oc2c([N+](=O)[O-])c(=O)n(C)c3ccccc23)c1	3.16 µM (active)

SMILES	Potency
Cc1cccc(NC(=O)Cn2cc(S(=O)(=O)Cc3ccccc3Cl)c3ccccc32)c1	inactive
COc1ccc(OC)c(NC(=O)CSc2nc3ccccc3nc2N2CCCCC2)c1	inactive
Cc1cccc(C(=O)N2CCc3cc(CNC(=O)Cc4ccc(F)cc4)ccc32)c1	inactive
Cc1ccc(C)c(OCC(=O)Nc2sc3c(c2C#N)CCCC3)c1C	inactive
Cc1ccc(C)n1-c1nnc(N2CCC(C(=O)NCc3ccc(F)cc3)CC2)s1	inactive
Cc1ccc(Cc2cnc(N)s2)o1	22.4 µM (active)
Cc1ccccc1OCC(=O)Nc1c(C(=O)Nc2ccccc2F)oc2ccccc12	inactive
O=C1c2ccccc2C(=O)N1CCOc1ccc(F)cc1	inactive
CCCCOc1ccc(C(=O)NO)cc1	inactive
CCCSc1ncc(Cl)c(C(=O)Nc2c(C(=O)Nc3ccccc3)oc3ccccc23)n1	inactive
CC1CCCCN1Cc1c(O)ccc2c(=O)c(-c3cccc(Cl)c3)c(C(F)(F)F)oc12 (stereo not drawn)	inactive
CN(C)c1ccc(/C=c2\[nH]c(=O)/c(=C/c3ccc(N(C)C)cc3)[nH]c2=O)cc1	inactive
CCC(=O)N1CCc2cc(Br)cc(S(=O)(=O)CCC(=O)NCc3ccccc3OC)c21	inactive
Fc1ccc(CSc2nc(NCc3ccccc3)c3ccccc3n2)cc1	inactive
CC(C)S(=O)(=O)c1oc(-c2ccc(F)cc2)nc1S(=O)(=O)c1ccc(F)cc1	1 µM (active)
O=C1CN(Cc2ccccc2)S(=O)(=O)c2ccccc21	inactive
CC(CCCc1ccccc1)NC(=O)c1nn(-c2ccc(Cl)cc2)nc1CO (stereo not drawn)	inactive
CCn1c(SCC(=O)NNC(=O)c2ccc(OC)cc2)nnc1C(C)C	inactive
CCOc1ccc(C(C)=O)cc1COC(=O)CNC(=O)c1cccs1	22.4 µM (active)
CCOC(=O)c1scc(-c2ccc(C)cc2)c1S(=O)(=O)Nc1cc(C)ccc1C	inactive
NCCCC[C@@H]1NC(=O)[C@H](CCC(=O)O)NC(=O)c2cc([N+](=O)[O-])cc(I)c2NCC[C@@H](C(N)=O)NC1=O	inactive
CC(C)(C)c1ccc(C(=O)C[N+]2(C)CCCc3ccccc32)cc1 (stereo not drawn)	inactive
O=C(O)c1ccccc1NC(=S)NC(NC(=O)c1ccccc1[N+](=O)[O-])C(Cl)(Cl)Cl (stereo not drawn)	inactive
